rTrxR1 inhibitor – inhibitors of rat thioredoxin reductase 1; O89049; recombinant rTrxR1, NADPH fluorescence consumption, selenite substrate; Potency, µM (doses to about 114 µM), inactives show top-dose activity change, negative = inhibition, actives largely listed as inhibitors; 1% of 390,000 active; further: on the % scale 0 is the no-effect control and ±100 the full control effect; nearly all actives have a fitted effect of over 65% in size
Target sequence (O89049 whole entry, looked up): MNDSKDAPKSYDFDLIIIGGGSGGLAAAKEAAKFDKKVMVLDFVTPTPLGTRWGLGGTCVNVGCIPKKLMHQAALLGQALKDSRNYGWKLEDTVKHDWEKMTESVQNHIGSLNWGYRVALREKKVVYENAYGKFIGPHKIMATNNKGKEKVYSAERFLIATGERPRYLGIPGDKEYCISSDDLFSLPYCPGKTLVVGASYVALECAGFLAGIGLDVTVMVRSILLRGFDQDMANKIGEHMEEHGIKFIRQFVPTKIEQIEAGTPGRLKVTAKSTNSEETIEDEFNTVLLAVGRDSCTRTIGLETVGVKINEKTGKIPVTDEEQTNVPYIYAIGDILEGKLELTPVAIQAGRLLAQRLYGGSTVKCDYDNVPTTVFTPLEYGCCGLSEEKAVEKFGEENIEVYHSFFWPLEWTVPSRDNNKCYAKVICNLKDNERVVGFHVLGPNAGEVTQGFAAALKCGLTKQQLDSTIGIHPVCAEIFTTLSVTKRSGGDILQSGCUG
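Rat TrxR1 (90 nM in the dispensed reagent) was pre-reduced with 400 uM NADPH for 5 min at room temperature, then incubated with compound for 15 min. After 400 uM selenite was added, NADPH fluorescence (Ex 340/Em 450 nm) was followed for 8 min.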
A549 viability – A549 cytotoxicity, counter-screen for Nrf2 inhibitors | A549 ARE-Fluc cells, CellTiter-Fluor viability, 18-24 h | Potency, µM (doses to about 46 µM), for inactives: at the highest dose activity change, negative = cytotoxicity, hits mostly inhibitors | 0.16% of 390,000 active | AID 504648; further: on the % scale 0 is the no-effect control and ±100 the full control effect
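A549 ARE_Fluc cells in 5% FBS OPTI-MEM were exposed to compounds in concentration-response for 18-24 h at 37 deg C. Viability was read by CellTiter-Fluor fluorescence (Ex 405/Em 525) after 30 min, before the luciferase read.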
Nrf2 inh – Nrf2 pathway inhibition | A549 ARE-Fluc reporter, luciferase luminescence, 18-24 h | Potency, µM (series often up to 46 µM), for the others: top-dose activity change, negative = inhibition, actives largely listed as inhibitors | 2.1% of 360,000 active; further: on the % scale 0 is the no-effect control and ±100 the full control effect; nearly all actives have a fitted effect of over 60% in size
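Concentration-response testing used A549 ARE_Fluc cells at 5000 cells/well. Following an 18-24 h compound incubation, viability was read by fluorescence (Ex 405/Em 525) and luciferase output by luminescence.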
GALK inhibitor – inhibitors of human galactokinase; P51570; Purified GALK, Kinase-Glo residual ATP luminescence; Potency, µM (doses to about 57.5 µM), inactives show at the top dose activity change, negative = inhibition, most hits filed as inhibitors; 0.007% of 270,000 active; further: on the % scale 0 is the no-effect control and ±100 the full control effect
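ATP-depletion format; final 35 uM ATP, 100 uM D-galactose, 5 nM enzyme; pH 8.0 HEPES/Mg2+ buffer; 60 min RT; luminescence read 10 min after detection reagent.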
Nrf2 activator – activators of Nrf2 (ARE) signaling. AREc32 ARE-luciferase reporter (MCF7-derived line), luminescence, 24 h. 0.31% of 410,000 active. Potency, µM (series often up to 46.1 µM), without a hit: at the highest dose activation, usual class: activators. AID 624171; further: % of control where 0% means no effect; nearly all actives have a fitted effect of over 65% in size
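Reporter line AREc32 (ARE-Fluc), seeded overnight in OPTI-MEM with 5% FBS; compound pin-transferred, 24 hr at 37 deg C, 5% CO2; luminescent read-out.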
TrxR1 substrate – is turned over as a substrate by rat TrxR1 | O89049 | purified TrxR1 substrate turnover, NADPH consumption readout | Potency, µM (doses to about 114 µM), without a hit: top-dose activity change, negative = substrate turnover | 0.01% of 390,000 active; further: on the % scale 0 is the no-effect control and ±100 the full control effect; nearly all actives have a fitted effect of over 50% in size
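Rat TrxR1, dispensed at 90 nM, was prereduced with 400 uM NADPH (final) for 5 min at ~22 deg C, then incubated with compound 15 min before 400 uM selenite. A first-read NADPH fluorescence drop versus no-compound background flagged substrates.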
Starred values were filed as active, the others as inactive; [ ] = dose if it differs, or a comment. An excerpt weighted towards active compounds, which were near 3% of everything screened. The call rests on the fitted dose curve; in most records, active means well fitted curve in the direction sought with a large enough effect; inconclusive means small, poorly fitted or top-dose-only effect, or another doubt; inactive means no such curve, though single readings can be large; an effect the other way counts as inactive or inconclusive. Potency means the concentration at half of the fitted maximal effect.

Results for CC(=O)N1CCN(c2ccc(NS(=O)(=O)c3ccc4c(c3)CC(=O)N4)cc2)CC1 ?
A549 viability: 0%[92.2 µM]; Nrf2 inh: 22%[92.2 µM]

How did O=C(CCN1CCOCC1)c1ccc(Br)cc1 do in these assays?
rTrxR1 inhibitor: 0.45µM*; A549 viability: 4%; Nrf2 inh: 8%; GALK inhibitor: 3%; Nrf2 activator: inconclusive; TrxR1 substrate: 12%[57.1 µM]

Results for Cc1nc(C)c(-c2ccc(SCC(=O)Nc3ccccc3F)nn2)s1 ?
rTrxR1 inhibitor: 19%[57.1 µM]; A549 viability: -1%; Nrf2 activator: 4%; TrxR1 substrate: 3%[57.1 µM]

How did Nc1ccc(O)cc1 do in these assays?
rTrxR1 inhibitor: 14µM*; A549 viability: -19%; Nrf2 inh: -18%; TrxR1 substrate: inconclusive

Results for Nc1nc(SCC(=O)Nc2cccc(F)c2)n[nH]1 ?
rTrxR1 inhibitor: 8%; A549 viability: -1%; Nrf2 inh: 6%; Nrf2 activator: 0%; TrxR1 substrate: 4%

Results for CC(OC(=O)c1cccs1)C(=O)NCc1ccco1 (stereo not given) ?
rTrxR1 inhibitor: -9%[57.1 µM]; A549 viability: -2%; Nrf2 inh: -2%; GALK inhibitor: 9%; Nrf2 activator: 0%; TrxR1 substrate: 4%[57.1 µM]

Results for Cn1c(CN2CCCCC2)nc2cc(NC(=O)c3ccccc3)ccc21 ?
rTrxR1 inhibitor: 14%; A549 viability: -5%; Nrf2 inh: 8%; GALK inhibitor: -3%; Nrf2 activator: 0%; TrxR1 substrate: 6%

How did N/C(=N\OC(=O)c1ccc(Br)cc1)c1ccccc1 do in these assays?
rTrxR1 inhibitor: 24%; A549 viability: 3%; GALK inhibitor: 4%; Nrf2 activator: 8.9µM*; TrxR1 substrate: 9%

What do the screens show for `Cc1ccc(NC(=O)c2cnn3c2NC(=C2CC2)C=C3C(F)F)cc1C`?
rTrxR1 inhibitor: 16%; TrxR1 substrate: 4%

What do the screens show for `CCS(=O)(=O)c1nc(S(=O)(=O)c2ccc(Cl)cc2)c(N2CCC3(CC2)OCCO3)s1`?
rTrxR1 inhibitor: 24%; A549 viability: 2%; Nrf2 inh: 6%; GALK inhibitor: 0%; Nrf2 activator: 11µM*; TrxR1 substrate: -4%

How did O=C(N/N=C/c1cc(Cl)cc(Cl)c1O)c1ccncc1 do in these assays?
rTrxR1 inhibitor: 10%; A549 viability: -8%; Nrf2 inh: 9.2µM*; GALK inhibitor: 6%; Nrf2 activator: -1%; TrxR1 substrate: -5%

How did CCOC(=O)CSc1nnc(NCC(=O)OC)c(=O)[nH]1 do in these assays?
rTrxR1 inhibitor: 10µM*; A549 viability: -7%; Nrf2 inh: 19%; GALK inhibitor: 1%; Nrf2 activator: 0%; TrxR1 substrate: 3%

What do the screens show for `O=C1CC(c2nc3ccccc3[nH]2)CN1c1cccc(Cl)c1` (stereo not given)?
rTrxR1 inhibitor: 8%; A549 viability: 8%; Nrf2 inh: -12%; Nrf2 activator: 4%; TrxR1 substrate: 2%

What do the screens show for `COc1ccc(N2C(=O)CC(Sc3ccccc3C(=O)O)C2=O)c([N+](=O)[O-])c1` (stereo not given)?
rTrxR1 inhibitor: 71µM*; A549 viability: 0%; Nrf2 inh: -5%; GALK inhibitor: 1%; Nrf2 activator: 5%; TrxR1 substrate: 3%

What do the screens show for `Cc1c(C#N)c(NC(=O)CCl)n(Cc2ccccc2)c1C`?
rTrxR1 inhibitor: 3.5µM*; A549 viability: -1%; Nrf2 inh: -28%; GALK inhibitor: 5%; Nrf2 activator: inconclusive; TrxR1 substrate: 12%[57.1 µM]

How did O=[N+]([O-])c1ccc(C(=S)N2CCN(c3ccc(F)cc3)CC2)cc1 do in these assays?
rTrxR1 inhibitor: -5%[57.1 µM]; A549 viability: -1%; Nrf2 inh: 18µM*; GALK inhibitor: 3%; Nrf2 activator: 3%; TrxR1 substrate: -2%[57.1 µM]
